Compound activity as filed in PubChem BioAssay.
Peg3 promoter – Peg3 promoter-driven luciferase inhibitors, primary screen, cell-based, HeLa, luciferase luminescence | HeLa PEG-Prom luciferase reporter, overnight | inhibition, % at 20 µM | 1.7% of 360,000 active | AID 588405, 2011;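 active = inhibition of at least 50% at 20 µM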
KKLEB cytotox – cytotoxicity in KKLEB CF airway cells, primary screen, cytotoxicity control for CF NF-kB inhibitor project, cell-based, uHTS, fluorescence assay plates. 0.36% of 360,000 active. AID 602141, 2011. KKLEB CF airway cells viability, ATPlite luminescence, overnight; active compounds read low; cells stimulated with P. aeruginosa culture filtrate. activity change (cytotoxicity), % at 5 µM;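 active = corrected activity change at or below -50% at 5 µM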
HIF-2a inh – HIF-2a reporter inhibitors, primary screen, luminescence, 786-0 RCC cells. 0.72% of 360,000 active. 786-0 RCC cells HIF-2a reporter, luciferase luminescence, overnight. AID 624352, 2012. inhibition, % at 18.8 µM;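 active = inhibition of the luminescence signal of 40% or more relative to plate controls, in a single-dose primary screen at 18.75 µM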
Shn3 inh set2 – reduction of Shn3 3'UTR firefly luciferase signal, primary screen, Schnurri-3 inhibitor project, cell-based, Clone20 osteoblasts, set 2 | 0.52% of 360,000 active | Clone20 osteoblast Shn3 3'UTR firefly luciferase, 24 h | inhibition, % at 12.5 µM;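 active = mean inhibition of at least 75% with every replicate also reaching 75%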
MITF TRPM1 inh – inhibitors of MITF-dependent TRPM1 promoter reporter, primary screen, cell-based, SK-MEL-5, single point, luciferase | 0.83% of 330,000 active | inhibition, % at 12.5 µM | SK-MEL-5 TRPM1 promoter luciferase, 24 h;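 active = mean inhibition across replicates of 60% or more, whatever share of single replicates reaches that level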
CF NFkB inh – inhibitors of PAF-induced NF-kB signaling, primary screen, cell-based, GFP fluorescence, uHTS; KKLEB NF-kB-GFP reporter, GFP fluorescence overnight; inhibition, % at 5 µM; 0.86% of 360,000 active; AID 588850, 2011;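 active = at least 50% inhibition at 5 µM, scaled per plate between neutral and stimulator controls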;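 note: PAF is a Pseudomonas aeruginosa culture filtrate used as stimulus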
Of the large screens only hits and unclear results are named; the others gave an inactive call; ! = not active in a repeat. Sampled rows, rich in hits. Any-hit rate of the full collection: about 2.8%.

COc1ccc([C@H]2CC(=O)C=C(c3ccc(CNC(=O)OC(C)(C)C)cc3)C2)cc1	none
O=C(c1cccc(S(=O)(=O)N2CCN(c3ccc(F)cc3)CC2)c1)N1CCCC(C(F)(F)F)C1 (configuration not stated)	Shn3 inh set2 92
C[C@@H]1O[C@@H](O[C@H]2[C@H](Oc3cc(O)c4c(c3)OC(c3ccc(O)cc3)CC4=O)O[C@H](CO)[C@@H](O)[C@@H]2O)[C@H](O)[C@H](O)[C@H]1O (some centres not stated)	KKLEB cytotox -54.5
O=[N+]([O-])c1ccc(O)c(Nc2ncnc3ccc(Br)cc23)c1	CF NFkB inh 57.7
Cn1cncc1C#Cc1c(C=O)n(C)c2ccccc12	none
CCOC(=O)c1cc(-c2ccccc2)sc1NC(=O)COC(=O)c1cccc(S(N)(=O)=O)c1	Peg3 promoter 87.3
C#CCOCCOCCOCCNc1nc(N2CCN(C(=O)CCCCCCCCCCNC(=O)[C@H](CCCCN)n3cc(C[C@@H](C)CC)nn3)CC2)nc(N2CCN(C(=O)CCCCCCCCCCNC(=O)[C@H](CCCN=C(N)N)n3cc(C[C@@H](C)CC)nn3)CC2)n1	Peg3 promoter 101.3, HIF-2a inh 41.0, MITF TRPM1 inh 103.9
Cc1cccc(-c2noc(C(C)NC(=O)c3ccco3)n2)c1 (configuration not stated)	none
COc1ccc(CCNc2nc(C)nc3c2nnn3Cc2ccccc2)cc1	none
CCOc1ccccc1C(=O)N(Cc1ccccc1)Cc1cc2cc3c(cc2[nH]c1=O)OCCO3	Peg3 promoter 61, KKLEB cytotox -62
CCC(=O)N1CCc2cc(S(=O)(=O)CCC(=O)NCc3cccc(OC)c3)ccc21	none
NC(Cc1ccc(C(F)(F)F)cc1)c1csc(NC(=O)Nc2ccccc2Cc2ccccc2)n1 (configuration not stated)	Peg3 promoter 118, KKLEB cytotox -92, CF NFkB inh 92 (no result: MITF TRPM1 inh)
COc1ccccc1C(=O)N1CCN(Cc2ccc3c(c2)OCO3)CC1	none
CCOC(=O)Nc1ccc2c(c1)C(=NNC(N)=S)c1ccccc1-2	Peg3 promoter 70.7
CCOc1cccc(C2/C(=C(/O)c3ccc4c(c3)CC(C)O4)C(=O)C(=O)N2Cc2cccnc2)c1 (configuration not stated)	none
CC(=O)C1(C)CCC2C3C=C(C)C4=CC(=O)CCC4(C)C3CCC21C (configuration not stated)	Shn3 inh set2 87.1
CC(C)Cc1cc(C(=O)N2CCCC(CO)(Cc3ccc(F)cc3F)C2)n[nH]1 (configuration not stated)	none
CCN1CCN(Cc2ccc(NC(=O)c3cc(NC(=O)c4cnnc5ccccc45)cc(OC)c3)cc2C(F)(F)F)CC1	Peg3 promoter 100! (no result: MITF TRPM1 inh)
COc1ccc(-c2oc3ccc(N4CCOCC4)cc3c2C#CCO)cc1	Peg3 promoter 82.9
O=C(CCCN1C(=O)/C(=C\c2cccc(Br)c2)SC1=S)Nc1cccnc1	Peg3 promoter 96, HIF-2a inh 61
CCOC(=O)c1ccc(NC(=O)c2nc[nH]c2C(=O)NCCNC(=O)c2[nH]cnc2C(=O)Nc2ccc(C(=O)OCC)cc2)cc1	Peg3 promoter 91, KKLEB cytotox -50, Shn3 inh set2 88, MITF TRPM1 inh 100, CF NFkB inh 76
O=C(Nc1cccc(F)c1)N1CCN(C(=O)c2ccco2)CC1	none
COc1cccc(CNC(=O)C(=O)N2CCC3(CC2)OCCN3S(=O)(=O)c2ccc(C)cc2)c1	none
CCCCC(=O)NC(c1cccc([N+](=O)[O-])c1)c1ccc2cccnc2c1O (configuration not stated)	Peg3 promoter 57.9, Shn3 inh set2 88.7
CC(C)C(C(=O)NCC1CCCO1)N(C(=O)CNS(=O)(=O)c1ccccc1)c1ccc(F)cc1 (configuration not stated)	none
CCOC(=O)CSCC(NC(=O)OC(C)(C)C)C(=O)OCC (configuration not stated)	HIF-2a inh 41.3
COc1ccc(CC(=O)OCCc2cc3cc(OC)c(OC)cc3c(=O)o2)cc1	none
C#CCOCCOCCOCCNc1nc(N2CCN(C(=O)CCCCCCCCCCNC(=O)[C@@H](CCSC)n3cc(CCO)nn3)CC2)nc(N2CCN(C(=O)CCCCCCCCCCNC(=O)[C@@H]([C@H](C)O)n3cc(C)nn3)CC2)n1	none
CC(C)(C)OC(=O)[C@H](Cc1ccccc1)NC(=O)c1nc[nH]c1C(=O)N[C@@H](CCCCN)C(=O)OC(C)(C)C	Peg3 promoter 103
CCN(CC)CCCNC(=O)CSc1c2c(nc3cc(Cl)ccc13)CCCC2	Peg3 promoter 96
CCCN(CCC)CCNC(=O)c1cc2c(-c3ccccc3F)nn(C)c2s1	none
CCN1CCN(Cc2ccc(NC(=O)c3cc(NC(=O)c4nccnc4N)cc(OC)c3)cc2C(F)(F)F)CC1	MITF TRPM1 inh 73
COc1ccccc1N1C(=O)N(C(C)=O)C2C1Nc1ccccc1N2C (configuration not stated)	MITF TRPM1 inh 68.6
COc1cccc(C(C(=O)NC(C)(C)C)N(Cc2ccc(F)cc2)C(=O)CCC(=O)Nc2cc(C)on2)c1OC (configuration not stated)	none
O=C(CN1C(=O)C2CC=CCC2C1=O)Nc1nnc(C2CC2)s1 (configuration not stated)	none
COC(=O)C(C#N)C(=C1C(=O)CC(C)(C)CC1=O)c1ccc(O)cc1 (configuration not stated)	KKLEB cytotox -50
C[C@@H]1C[C@@H]2OC(=O)[C@]3(C)[C@H]2[C@@H](OC3(C)O)[C@]2(C)C(=O)C=C[C@H]12 (some centres not stated)	none
Oc1ccc(N=Nc2ccccc2)o1	Shn3 inh set2 93.8, CF NFkB inh 94.8
CCOc1cc(/C=C2/C(=O)ON=C2C)ccc1OCc1ccc(F)cc1	Peg3 promoter 65.0, MITF TRPM1 inh inconclusive
COc1cc(CNC(=O)Nc2nc(C(N)Cc3ccc(Cl)cc3)cs2)cc(OC)c1OC (configuration not stated)	Peg3 promoter 86 (no result: MITF TRPM1 inh)
O=C(NC(NC(=S)Nc1cccc(Cl)c1)C(Cl)(Cl)Cl)OCc1ccccc1 (configuration not stated)	Peg3 promoter 52.6
COc1cc2[nH]c(=O)n(CCCCCC(=O)N3CC=C(c4ccccc4)CC3)c(=O)c2cc1OC	Peg3 promoter 70
Cc1nnc(SCc2cnc(-c3ccc(C(C)C)cc3)s2)n1C	KKLEB cytotox -65
CCCCNc1c(-c2ccc(-c3cccc(Cl)c3)cc2)nc2ccccn12	none
COC(=O)CCn1c(C)cc(C(=O)COc2ccccc2C(N)=O)c1C	none
CCCN(Cc1ccc(C)cc1)C(=O)c1ccc(CNS(=O)(=O)c2ccc(C(C)=O)cc2)cc1	none
CCCCN(C(=O)CCN1C(=O)C2CC=CCC2C1=O)c1c(N)n(CCCC)c(=O)[nH]c1=O (configuration not stated)	none
CCN(CC(=O)Nc1ccc(NC(C)=O)cc1)C(=O)c1ccccc1CCc1ccccc1	none
CCOCCCn1c(=O)c2ccccc2n2c(=S)[nH]nc12	none
COc1ccc(CNC(=O)/C=C/c2ccccc2[N+](=O)[O-])cc1	none
